A selection: hits, their analogues and other compounds. The true share with any hit is near 2.9%.
NadD block = NadD (S. aureus) enzyme inhibition; purified NadD enzyme, colorimetric absorbance read-out; inhibition, % at 20 µM; 0.78% of 360,000 active; in the data active means inhibition above about 26%
APOBEC3A inh = inhibitors of human APOBEC3A DNA deaminase; inhibition, % at 20 µM; 0.41% of 330,000 active; P31941; recombinant A3A, FAM/TAMRA ssDNA deamination fluorescence;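 active means at least 40% inhibition at 20 µM here, with at most 30% in a related deaminase screen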
Target sequence (P31941 whole entry, looked up): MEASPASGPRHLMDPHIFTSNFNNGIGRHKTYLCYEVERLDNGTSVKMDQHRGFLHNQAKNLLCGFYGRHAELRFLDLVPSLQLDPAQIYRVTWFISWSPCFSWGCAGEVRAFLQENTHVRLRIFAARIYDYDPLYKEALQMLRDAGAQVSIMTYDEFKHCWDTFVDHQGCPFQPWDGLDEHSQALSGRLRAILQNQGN
H9c2 TAG inh = triacylglycerol accumulation inhibition. H9c2 cells, Nile Red lipid (TAG) fluorescence; cells loaded with 200 µM oleic acid. inhibition, % at 12.5 µM. 0.66% of 230,000 active;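 active means pattern-corrected inhibition of lipid staining of at least 50% with the nuclear-stain viability signal not falling by more than 50%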
H9c2 protect = myocardial damage modulation in H9c2 cells. H9c2 cardiomyocytes, H2O2 injury protection, ATPLite, 2 h. 0.63% of 360,000 active. protection from H2O2 cell death, % at 20 µM. AID 588492;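 active means compounds giving at least 50% protection of heart cells from peroxide-induced death in the single-dose screen, raw or plate-pattern-corrected value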
A3G deaminase = inhibitors of human APOBEC3G DNA deaminase; recombinant A3G, ssDNA deamination FAM/TAMRA fluorescence; 0.28% of 330,000 active; AID 493012; inhibition, % at 20 µM;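 active means inhibition of at least 40% at 20 µM, with no more than 30% in the related APOBEC3A deaminase screen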
Target sequence (Q9HC16 whole entry, looked up): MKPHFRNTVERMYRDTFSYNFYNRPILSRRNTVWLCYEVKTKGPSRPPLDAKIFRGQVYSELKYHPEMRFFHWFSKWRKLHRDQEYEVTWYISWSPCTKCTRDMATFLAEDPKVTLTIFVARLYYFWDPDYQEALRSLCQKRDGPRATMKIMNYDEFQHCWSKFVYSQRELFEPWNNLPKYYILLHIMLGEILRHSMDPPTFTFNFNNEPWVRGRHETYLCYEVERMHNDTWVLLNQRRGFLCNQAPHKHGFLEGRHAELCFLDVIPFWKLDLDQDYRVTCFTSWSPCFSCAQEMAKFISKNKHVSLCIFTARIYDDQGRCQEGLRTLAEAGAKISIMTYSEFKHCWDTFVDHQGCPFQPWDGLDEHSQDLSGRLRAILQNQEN
PfGluPho inh = PfG6PD (Plasmodium falciparum) enzyme inhibition | PfGluPho enzyme, NADPH resazurin-diaphorase fluorescence | inhibition, % at 20 µM | 0.78% of 350,000 active | AID 504690;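 active means inhibition reaching at least a set limit at 20 µM in the primary screen, cut at about 59% in these data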
Large screens that a line does not name were inactive.

CCN(CC)CCNC(=O)c1ccc(NC(=O)c2cc(S(=O)(=O)N3CCCCC3)ccc2N2CCOCC2)cc1	none (no result: APOBEC3A inh, A3G deaminase)
COc1cc(C(CCN2CCCC2)c2c(OC)cc(OC)c3c(C)cc(=O)oc23)cc(OC)c1OC (stereo not drawn)	none
CC(c1nc2ccccc2c(=O)[nH]1)N1CCCN(S(=O)(=O)c2ccc(F)cc2)CC1 (stereo not drawn)	none
O=C(N/N=C/c1cn(-c2ccccc2)nc1-c1cccnc1)c1ccccc1	H9c2 protect 60.6
CCCCCN(C(=O)CCC(=O)OCC(=O)N1C(C)CCCC1C)c1c(N)n(CCCC)c(=O)[nH]c1=O (stereo not drawn)	none
CCOc1ccc(S(=O)(=O)N2CCC(C(=O)N3CCCC3)CC2)cc1C	none (no result: H9c2 TAG inh)
O=C(N/N=C\c1cn(-c2ccccc2)nc1-c1ccccc1)c1ccc2c(c1)OCO2	H9c2 protect 52.5
O=S(=O)(c1ccc(Cl)cc1)N1c2ccccc2Oc2nc3ccccc3nc21	none
CCN(CC)CCC(=O)N1C/C(=C/c2ccccc2)C(=O)/C(=C\c2ccccc2)C1	H9c2 TAG inh 50 (no result: APOBEC3A inh, A3G deaminase)
COc1cc(/C=N/NC(=O)c2ccc(CSc3nc4ccccc4[nH]3)cc2)ccc1O	H9c2 protect 52 (no result: H9c2 TAG inh)
N#CCCSc1ccccc1NC(=O)c1cc(=O)c2ccccc2o1	H9c2 protect 52.2 (no result: H9c2 TAG inh)
Cc1cc(=O)oc2cc(OCC(=O)N/N=C/c3cc([N+](=O)[O-])ccc3O)ccc12	H9c2 protect 55 (no result: APOBEC3A inh, H9c2 TAG inh, A3G deaminase)
Cc1noc(C)c1C(=O)N1CCCC1	none (no result: H9c2 TAG inh)
CSCC[C@H](NC(=O)OC(C)(C)C)C(=O)N1CCC(C(=O)NCC(=O)Nc2ccc(C)cc2)CC1	none (no result: H9c2 TAG inh)
Cc1ccc(S(=O)(=O)N2CCN(C(=O)CCc3nc4ccccc4c(=O)[nH]3)CC2)c(C)c1	H9c2 protect 72.0
O=C1CNC(=S)N1C1CCCCCC1	none (no result: H9c2 TAG inh)
CC1(C)CC2CC(C)(CN2C(=O)COC(=O)c2cccnc2Cl)C1 (stereo not drawn)	none
COc1ccc(N(C(=O)c2cccc([N+](=O)[O-])c2)S(=O)(=O)c2cccs2)cc1	H9c2 protect 50.8
COc1ccc(CC(=O)N(Cc2ccccc2)c2ccccc2)cc1S(=O)(=O)N1CCOCC1	H9c2 protect 69.0
C=CCn1cnc2c(c1=O)c1nc3ccccc3nc1n2/N=C/c1cccc(OC)c1OC	H9c2 protect 73.6 (no result: H9c2 TAG inh)
COc1cc(C2NC(=O)CCC2[N+](=O)[O-])c(OC)cc1Br (stereo not drawn)	none (no result: H9c2 TAG inh)
C=C1C(=O)C=C[C@]2(C)C[C@@H]3OC(=O)[C@](C)(O)[C@H]3C[C@@H]12	H9c2 TAG inh 57.2
CCn1c(=O)c(C(=O)Nc2ccccc2F)c(O)c2ccccc21	none (no result: H9c2 TAG inh)
Cc1ccccc1C(=O)N1CCC(C(=O)NC2CCCC2)CC1	none (no result: H9c2 TAG inh)
CC1(C)OC2OC(C3COC(=O)O3)C(OC(=O)c3ccccc3)C2O1 (stereo not drawn)	none (no result: APOBEC3A inh, A3G deaminase)
O=C(CCC(=O)N/N=C/c1cc(Cl)cc(Cl)c1O)NCc1ccccc1	H9c2 protect 51.8
CCc1ccc(CNC(=O)C2CCC(=O)N(CCc3ccc(Cl)cc3)C2)nc1 (stereo not drawn)	none
COc1ccc(C)cc1N=Nc1ccc(O)c2ncccc12	none (no result: APOBEC3A inh, H9c2 TAG inh, A3G deaminase)
Oc1ccc(CNc2ccccc2)c2cccnc12	none
COc1ccc(-c2csc(NC(=O)c3ccc(OCC(=O)N4CCOCC4)c(OC)c3)n2)cc1OC	H9c2 protect 80.7 (no result: H9c2 TAG inh)
CC1=C([N+](=O)[O-])C(c2ccccc2)C2=C(N1)c1ccccc1C2=O (stereo not drawn)	H9c2 TAG inh 60
COc1cc(NS(=O)(=O)c2ccc(Nc3nc(-c4ccccn4)cs3)cc2)nc(OC)n1	none (no result: H9c2 TAG inh)
COc1ccccc1-n1c2nc3ccccc3nc2c2c(=O)n(-c3cc(C)cc(C)c3)cnc21	none
Cc1ccccc1NC(=O)Cc1nnc(SCC(=O)NC2CCCCC2)n1C	none (no result: H9c2 TAG inh)
Cc1ccc(C)c(N(CC(=O)N/N=C/c2ccc(-c3ccc([N+](=O)[O-])cc3)o2)S(=O)(=O)c2ccccc2)c1	NadD block 32 (no result: H9c2 TAG inh)
Cc1cccn2c(=O)c3cc(C#N)c(=NC(=O)c4cccs4)n(CCCOC(C)C)c3nc12	H9c2 protect 57
O=C(CSc1nnnn1-c1ccc(F)cc1)c1ccc(O)c(O)c1	H9c2 protect 54 (no result: APOBEC3A inh, A3G deaminase)
O=C(Nc1ccc2c(c1)CCC2)c1cc(S(=O)(=O)N2CCN(c3ccccc3)CC2)ccc1Cl	NadD block 32.2
O=C(Cc1n[nH]c(=O)c2ccccc12)OCC(=O)c1ccc(F)c(F)c1	none
COC(=O)C1=C(C)N(Cc2ccccc2)C(=NCc2cccc(Cl)c2)N[C@H]1c1ccccc1	none
COc1cc(/C=N/NC(=O)c2cc(O)cc(O)c2)ccc1OC(=O)c1ccccc1	H9c2 protect 56
O=C(NC1CCCCC1)C(c1ccc2ncccc2c1)N(Cc1ccco1)C(=O)c1ccc2c(c1)OCCO2 (stereo not drawn)	H9c2 protect 55.8 (no result: H9c2 TAG inh)
COc1ccc(NC(=O)C(C)Sc2nnc3c4c(nc(-c5ccc(OC)cc5)n23)CC(C)(C)OC4)cc1 (stereo not drawn)	none (no result: H9c2 TAG inh)
Cc1cc(C)cc(N2C(=O)C=CC2=O)c1	PfGluPho inh 86 (no result: APOBEC3A inh, A3G deaminase)
CCc1c(C)nc(Nc2nc(C)c3ccc(OC)cc3n2)[nH]c1=O	H9c2 protect 66.2 (no result: H9c2 TAG inh)
Cc1ccc(Sc2ccc(NC(=O)CCl)cc2)cc1C	H9c2 TAG inh 63
Cc1cccc(CSC2=NCCN2S(=O)(=O)c2ccc(F)cc2)c1	none
COc1ccc(-c2cc(C(=O)NNC(=O)c3csc(N4CCOCC4)n3)c3ccccc3n2)cc1	H9c2 protect 52
Cc1c(C(=O)NCc2cccc(C(F)(F)F)c2)sc(=O)n1Cc1ccc(C(=O)N(C)C)cc1	none (no result: APOBEC3A inh, A3G deaminase, PfGluPho inh)
O=C(O)c1nn(CCOc2ccccc2F)c(=O)c2ccccc12	H9c2 protect 53.7 (no result: H9c2 TAG inh)
CCOC(=O)c1cnc(-n2nc(C)cc2C)nc1NCCO	none (no result: H9c2 TAG inh)
Cc1cc(C)cc(CC(=O)N2CCC2(C)C(=O)NS(=O)(=O)c2cccc(F)c2)c1 (stereo not drawn)	none (no result: APOBEC3A inh, A3G deaminase, PfGluPho inh)
O=c1cc(COc2ncnc3c(Cl)cc(Cl)cc23)nc2sccn12	H9c2 protect 54.6
COc1ccc(-c2nn3c(-c4ccco4)nnc3s2)cc1OC	H9c2 protect 77
CCn1c(SCC(=O)N/N=C/C=C\c2ccco2)nc2ccccc21	none (no result: H9c2 TAG inh)
O=c1c2ccccc2oc2nc(-c3ccco3)n(Cc3ccccc3)c(=O)c12	H9c2 protect 63
Cc1cc(C)c2c(N)c(C(=O)N/N=C/c3cccnc3)sc2n1	H9c2 protect 66.5
CC(C)C(NC(=O)C(C)N1C(=O)c2ccccc2C1=O)c1ccccc1 (stereo not drawn)	none (no result: H9c2 TAG inh)
COc1cccc2c1C(=O)c1c(O)c3c(c(O)c1C2=O)CC(O)(C(C)=O)CC3OC1CC(O)C(O)C(C)O1 (stereo not drawn)	none (no result: APOBEC3A inh, A3G deaminase)
COc1ccc(-c2csc(NC(=O)c3cc(=O)c4ccccc4o3)n2)cc1OC	PfGluPho inh 67.0
Cc1cc(N2CCOCC2)c2c(N)c(Br)cc(C)c2n1	H9c2 protect 51.6
O=Cc1ccc(O)c(O)c1	none
CN(C)/N=C/c1ccc(N2CCOCC2)cc1	none
N#C/C(=C\c1ccc(OCc2ccccc2)cc1)C(=O)Nc1nc2c(s1)CCN(Cc1ccccc1)C2	none
Cc1ccc(NC(=O)COc2ccc(C(=O)c3ccccc3)cc2)c(O)c1	none
C(=N\Nc1nc2ccccc2[nH]1)/c1ccc2ncccc2c1	none
O=C(CSc1nc2ccccc2s1)N/N=C/c1cc([N+](=O)[O-])ccc1O	H9c2 protect 53

Screening results: PubChem BioAssay, Sanford-Burnham Center for Chemical Genomics
